From PubChem
In the library only some 13% were active in any assay of this set; here they are far more common.
Sfp inh – qHTS Assay for Inhibitors of Bacillus subtilis Sfp phosphopantetheinyl transferase (PPTase) | Biochemical Sfp PPTase activity, qHTS | 3.5% of 310,000 active | AID 1490, 2009 | Potency, µM, usual class: inhibitors | 4'-phosphopantetheinyl transferase ffp (Bacillus subtilis), Q9F4F7;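 also: the enzyme is Sfp with the accession as filed and its product quenches rhodamine fluorescence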
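With Hepes-Na pH 7.6 buffer containing 10 mM MgCl2, Sfp (15 nM) modified BHQ-2-YbbR (12.5 uM) using rhodamine-CoA (5 uM). Two reads 30 minutes apart at 525/598 nm yielded each well's rate.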
miR-21 reporter – qHTS Assay for Modulators of miRNAs and/orActivators of miR-21; AID 2288, 2010; Potency, µM (doses to about 38.3 µM), usual class: activators; 340,000 tested, under 10 active; HeLa miR-21 FLuc reporter, luciferase, 48 h;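 also: miR-21 action dims this reporter so a rising signal means less miR-21 action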
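HeLa miR-21-FLuc reporter line, endogenous miR-21; 2000 cells/well in DMEM/10% FBS; compound titration up to ~40uM final, 48 h, 37 degree Celsius; luciferase detection reagent, 15 min lysis, CCD luminescence.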
LMNA splice mod – qHTS Assay for Modulators of Lamin A Splicing. 0.01% of 200,000 active. Potency, µM (doses to about 46.1 µM), most hits filed as inhibitors. HeLa LMNA splicing GFP/RFP minigene ratio, 48 h; active = well fitted inhibition curve with a large enough effect in the signal ratio, with a control signal flat, not every such curve was filed as active; inconclusive = small, poorly fitted or top-dose-only effect, or effect the other way, or a change in a side signal; the % refers to the signal ratio
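Read-out is the ratio of GFP to DsRed2 object intensity, acquired by 488 nm laser-scanning cytometry on HeLa lamin A-EGFP minigene reporter cells. Compound incubation 48 hrs at 37 °C in Opti-MEM with 2% FBS; DMSO 0.5% final.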
JMJD2E inh – qHTS Assay for Inhibitors of Human Jumonji Domain Containing 2E (JMJD2E); Lysine-specific demethylase 4E (Homo sapiens), B2RXH2; JMJD2E catalytic domain, FDH-coupled NADH fluorescence (FDH is formaldehyde dehydrogenase); Potency, µM (series often up to 57.1 µM), hits mostly inhibitors; 1.6% of 230,000 active; AID 2147, 2009; active = well fitted inhibition curve with a large enough effect, not every such curve was filed as active; inconclusive = small, poorly fitted or top-dose-only effect, or another doubt; inactive = no such curve, though single readings can be large or run the other way; also: nearly all actives have a fitted effect of over 50% in size
Target sequence (B2RXH2 1-337 limits assumed): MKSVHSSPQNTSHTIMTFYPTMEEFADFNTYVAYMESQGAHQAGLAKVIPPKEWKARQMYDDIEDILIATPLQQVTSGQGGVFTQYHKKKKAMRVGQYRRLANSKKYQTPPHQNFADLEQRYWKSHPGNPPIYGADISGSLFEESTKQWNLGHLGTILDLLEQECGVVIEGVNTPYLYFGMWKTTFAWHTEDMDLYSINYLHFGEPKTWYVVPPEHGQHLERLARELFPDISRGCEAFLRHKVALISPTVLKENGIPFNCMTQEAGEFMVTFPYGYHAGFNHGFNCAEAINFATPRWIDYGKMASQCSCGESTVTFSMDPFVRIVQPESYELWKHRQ
G9a block – qHTS Assay for Inhibitors of Histone Lysine Methyltransferase G9a | Histone-lysine N-methyltransferase EHMT2 (Homo sapiens), Q96KQ7 | G9a H3K9 monomethylation, AlphaScreen, 2 h | Potency, µM (series often up to 102 µM), actives largely listed as inhibitors | 8.8% of 350,000 active | AID 504332, 2011; also: nearly all actives have a fitted effect of over 75% in size
Target sequence (Q96KQ7 913-1193 limits assumed): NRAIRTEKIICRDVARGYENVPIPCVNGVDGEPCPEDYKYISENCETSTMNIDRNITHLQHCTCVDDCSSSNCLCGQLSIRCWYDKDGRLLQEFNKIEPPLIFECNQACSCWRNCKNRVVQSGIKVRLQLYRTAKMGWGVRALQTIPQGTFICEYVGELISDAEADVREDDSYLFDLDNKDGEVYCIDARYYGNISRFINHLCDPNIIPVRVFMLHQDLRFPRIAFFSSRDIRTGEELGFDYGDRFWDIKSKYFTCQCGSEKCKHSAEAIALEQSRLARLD
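Using a bead-based AlphaScreen, monomethylated H3K9 product from 2 h room-temperature reactions (G9a 20 nM, peptide 500 nM, SAM 20 uM) was detected with 0.5 ug/mL rabbit anti-H3K9me1 antibody.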
ALDH1A1 inh – qHTS Assay for Inhibitors of Aldehyde Dehydrogenase 1 (ALDH1A1) | Aldehyde dehydrogenase 1A1 (Homo sapiens), P00352 | Purified ALDH1A1, NADH fluorescence, propionaldehyde substrate | Potency, µM (series often up to 75.3 µM), actives largely listed as inhibitors | 7.3% of 220,000 active; active = well fitted inhibition curve with a large enough effect, not every such curve was filed as active; inconclusive = small, poorly fitted or top-dose-only effect, or another doubt; inactive = no such curve, though single readings can be large or run the other way
A number is an active result; - = inactive; ? = inconclusive; . = no result shown; [ ] = another dose, or the depositor's remark. Unless noted, calls follow the shape of the dose curve; as a rule, active = well fitted curve in the direction sought with a large enough effect; inconclusive = small, poorly fitted or top-dose-only effect, or another doubt; inactive = no such curve, though single readings can be large; an effect the other way counts as inactive or inconclusive.

SMILES	Sfp inh	miR-21 reporter	LMNA splice mod	JMJD2E inh	G9a block	ALDH1A1 inh
COc1cccc(Cn2c(=O)c(C)nc3cnc(N(C)C)nc32)c1	-	.	-	.	-[0.501 µM]	?
Cc1ccc2oc(=O)c(/C=C(\O)c3sc(C)nc3C)nc2c1	-	-	-	-	?	?
OC(CC#CCN1CCCCC1)(c1ccccc1)c1ccccc1	-	-	.	.	-	.
COc1ccc2c(c1)sc1ncc(C(=O)NCc3cccc(C)c3)c(=O)n12	.	-	.	.	-	.
O=C(CCCn1c(=O)[nH]c2cc(Cl)ccc2c1=O)NCC1CCCO1 (configuration not stated)	-	-	-	-	-	-
Cc1c(Cl)cccc1-n1ncc(C(=O)NCc2cccs2)c1C1CCN(C(=O)OC(C)(C)C)CC1	.	-	?	.	-	.
CC(C)C[C@@H]1NC(=O)[C@H](C(C)C)NC(=O)c2cc([N+](=O)[O-])cc(I)c2NCC[C@@H](C(N)=O)NC1=O	-	-	-	-	12.6µM	28.2µM
CCOc1cc(CNCCN2CCOCC2)ccc1OCc1ccccc1Cl	?	-	.	-	50µM	-
CCC(C)Sc1nc2c(c(=O)[nH]c(=O)n2C)n1Cc1ccc(Cl)cc1 (configuration not stated)	-	-	-	-	?	8.9µM
CC1CC(C)CN(S(=O)(=O)CCNC(=O)c2ccc3c(c2)OCO3)C1 (configuration not stated)	.	.	.	.	-[0.501 µM]	.
CCCCN(Cc1ccccc1)C(=O)CN(C)S(=O)(=O)c1ccc2c(c1)c(=O)n(C)c(=O)n2C	.	-	.	.	-	.
O=S(=O)(O)CCCc1cccc2ccccc12	.	.	.	.	.	-[13.5 µM]
CCOC(=O)c1c(-c2ccccc2)cn2c(C)cc(C)nc12	-	-	-	?	-	?
Cc1ccc(S(=O)(=O)N=Nc2c(O)[nH]c3ccccc23)cc1	-	-	-	-	1.6µM	?
COc1ccc(NC(=O)CN2CCCCCC2)cc1OC	-	-	.	.	-	.
C[C@@H](C(=O)NCCc1c[nH]c2ccccc12)[C@@H]1C[C@@]1(C)[C@@H](NC(=O)OCc1ccccc1)c1ccccc1	-	-	?	-	45µM	?
COc1cccc(CNC(=O)CCc2c(C)c3cc4c(C)coc4c(C)c3oc2=O)c1	.	-	.	.	-	.
CNC(=O)[C@H](C)[C@@H]1C[C@@]1(C)[C@@H](NC(=O)OCc1ccccc1)c1ccccc1	-	-	-	-	?	-
COc1ccccc1NC(=O)CSC1CC(=O)N(c2ccc3c(c2)OCO3)C1=O (configuration not stated)	-	-	-	-	?	0.56µM
COc1cc(CNc2cc(C)ccc2C)cc(OC)c1OC	-	-	?	-	-	?
Cc1cccc(NC(=O)COC(=O)CCc2c[nH]c3ccccc23)c1	.	.	.	.	-	.
COc1ccccc1CNC(=O)CS(=O)Cc1nc(-c2ccccc2C)oc1C (configuration not stated)	-	-	-	-	79.4µM	?
CCCCN1C(=O)CCC(C(=O)O)C1c1ccc([N+](=O)[O-])cc1 (configuration not stated)	-	-	.	.	?	.
CC(=O)c1cccc(NC(=O)Cn2cnc(S(=O)(=O)N3CCC(C)CC3)c2)c1	-	-	.	.	-[0.0925 µM]	.
CC(Cc1ccc(O)c(O)c1)C(C)Cc1ccc(O)c(O)c1 (configuration not stated)	39.8µM	.	.	22.4µM	.	28.2µM
SMILES	Sfp inh	miR-21 reporter	LMNA splice mod	JMJD2E inh	G9a block	ALDH1A1 inh
COCCNc1ncnc2ccc(-c3ccccc3C)cc12	79µM	.	-	.	-[0.501 µM]	?
O=C(CN1C(=O)C2C3c4ccccc4C(c4ccccc43)C2C1=O)Nc1ccccc1C(=O)O (configuration not stated)	-	-	-	-	-	-
Clc1ccc(-c2nnc3sc(Cc4cccs4)nn23)cc1	-	-	?	-	35µM	22µM
CN1CCN(c2ncc3nc(-c4ccc(Cl)cc4)c(=O)n(Cc4cccs4)c3n2)CC1	-	.	-	.	-[0.501 µM]	-
Cc1ccc(NC2=C(N3CCCCC3)C(=O)c3ccccc3C2=O)cc1	-	-	-	-	5.6µM	-
CCOc1ccc(NC(=O)c2ccc(-c3cccc(Cl)c3C)o2)cc1	.	-	.	.	-	.
COc1cc(/C=N/n2c(-c3ccccc3)n[nH]c2=S)ccc1O	-	-	.	25.1µM	2.24µM	25.1µM
CCOC(=O)CC(=O)CSc1nc2ccccc2c(=O)n1-c1ccc(C(=O)N2CCOCC2)cc1	-	-	-[0.0737 µM]	-	-[0.501 µM]	-
Oc1ccc(C2=Nn3c(nnc3-c3ccco3)SC2)cc1O	?	-	-	-	13µM	8.9µM
COc1cc(CN2CCN(c3cccc(C)c3C)CC2)cc(Br)c1O	-	-	?	-	?	?
CCC(C)n1c(-c2cccc(S(=O)(=O)N(CC)CC)c2)n[nH]c1=S (configuration not stated)	-	-	.	?	8.9µM	13µM
COCCCN1C(=O)c2ccc(C(=O)Nc3cccc(OC)c3)cc2C1=O	-	-	-	-	-	1.6µM
O=C(Nc1cc([N+](=O)[O-])ccc1N1CCCC1)c1ccco1	-	-	-	-	50µM	-
O=[N+]([O-])c1ccc(N2CCN(c3cccc(Cl)c3)CC2)cn1	-	-	.	.	-	.
COc1ccc(N2CCN(C(=O)c3cc(N4C(=O)C5C6CCC(C6)C5C4=O)ccc3Cl)CC2)cc1 (configuration not stated)	-	-	?	-	40µM	-
CN(NC(=O)/C=C/C(=O)O)c1ncc(C(F)(F)F)cc1Cl	56µM	-	-	-	6.3µM	2.8µM
Brc1ccc(Oc2nsnc2N2CCOCC2)cc1	?	-	-	-	40µM	-
CCOC(=O)CN1NC2(CCCCCC2)NC1=S	50µM	-	.	?	.	.
O=C(CCCn1c(=S)[nH]c2ccc(Br)cc2c1=O)NCC1CCCO1 (configuration not stated)	-	-	-	-	40µM	1.4µM
COc1ccc(CCNC(=S)N2CCC(C(N)=O)CC2)cc1	56µM	-	.	-	-	.
Cc1ccc(CNC(=O)c2nnn(CC(=O)Nc3cc(C)cc(C)c3)c2N)cc1	?	-	.	.	-	.
N/C(=N\OS(=O)(=O)c1ccc2ccccc2c1)c1ccncc1	-	-	-	-	20µM	-
CN(NC(=O)CN1C(=O)c2ccccc2C1=O)C1=NS(=O)(=O)c2ccccc21	-	-	.	-	79µM	-
CCOc1ccc(NC(=O)c2oc3ccccc3c2NC(=O)Cc2cccs2)cc1	.	-	.	.	-	.
Cc1ccc(C)c(NC(=O)Cc2nc(CCl)cs2)c1	-	-	-	-	?	?
CCSc1nc(C)nc2sc(C)c(C)c12	-	-	.	-	-	.
Clc1ccc(N2CCN(Cc3ccco3)CC2)cc1	-	-	.	.	5.01µM	.
O=c1cc(-c2ccc(O)cc2)oc2c(O)c(O)c(O)c(O)c12	4.5µM	-	-	13µM	20µM	-
